Experimental data taken from PubChem BioAssay (NCI).
Compounds without any hit were thinned out: in the full panel of roughly 83,000, 20% have a hit.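 Interpretation: 100, growth as untreated; towards 0, rising growth inhibition; 0, no net growth; 0 to -100, cell death. Compounds scoring below 10 were considered active.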 Values without a mark were called inactive. The source made the active and inactive calls.

Experiments:
Experiment in all cases: NCI-60 one-dose screen, 48 h (100 = growth as untreated, 0 = no growth, -100 = all killed)
Details in all cases: 10 µM unless noted
[1] = system: NCI-H226 lung
[2] = system: NCI-H322M lung
[3] = system: HOP-62 NSCLC
[4] = system: NCI-H460 lung
[5] = system: HOP-92 NSCLC
[6] = system: NCI-H522 lung
[7] = system: A549/ATCC NSCLC
[8] = system: 786-0 renal
[9] = system: COLO 205 colon
[10] = system: DU-145 prostate
[11] = system: K-562 leukemia
[12] = system: MALME-3M melanoma
[13] = system: MDA-MB-231 breast
[14] = system: RXF 393 renal
[15] = system: SF-268 CNS
[16] = system: SF-295 CNS
[17] = system: SF-539 CNS
[18] = system: UACC-257 melanoma
[19] = system: M14 melanoma

## NC(=O)c1ccc(-c2c3ccccc3cc3c2ccc2ccccc23)cc1
[1]
  growth: 65.6%
[2]
  growth: 80.1%
[3]
  growth: 65.7%
[4]
  growth: 29.9%
[5]
  growth: 76.4%
[6]
  growth: -20.6% (active)
[7]
  growth: 63.1%
[8]
  growth: 52.4%
[9]
  growth: 52.5%
[10]
  growth: 53.3%
[11]
  growth: 14%
[12]
  growth: 54.7%
[13]
  growth: 42.2%
[14]
  growth: 23%
[15]
  growth: 56%
[16]
  growth: 46.1%
[17]
  growth: 34.5%
[18]
  growth: 52.4%
[19]
  growth: 14.9%

## O=C(Nc1ccccc1O)c1ccc(CNC(=O)c2sccc2Nc2ccnc(C(F)(F)F)c2)cc1
[1]
  growth: 54.8%
[3]
  growth: 65.6%
[4]
  growth: 42%
[5]
  growth: 20.9%
[6]
  growth: 7.48% (active)
[7]
  growth: 66.5%
[8]
  growth: 60.4%
[9]
  growth: 73.3%
[10]
  growth: 46.7%
[11]
  growth: 25.1%
[12]
  growth: -2.09% (active)
[13]
  growth: 53%
[14]
  growth: 47.9%
[15]
  growth: 49.2%
[16]
  growth: 43.6%
[17]
  growth: 48.9%
[18]
  growth: 46.5%
[19]
  growth: 58.3%

## Cc1ccc(Nc2cc(N)nc(N)n2)cc1Cl
[1]
  growth: 93.3%
[2]
  growth: 99.8%
[3]
  growth: 87.3%
[4]
  growth: 103%
[5]
  growth: 83.9%
[6]
  growth: 87%
[7]
  growth: 83.1%
[8]
  growth: 87.9%
[9]
  growth: 107%
[10]
  growth: 94%
[11]
  growth: 74.4%
[12]
  growth: 97.7%
[13]
  growth: 102%
[14]
  growth: 97.5%
[15]
  growth: 88.7%
[16]
  growth: 92.3%
[17]
  growth: 96.7%
[18]
  growth: 93.6%
[19]
  growth: 93.5%

## Cc1ccc(C)n1-c1ccccc1-n1c(C)ccc1C
[1]
  growth: 97.8%
[2]
  growth: 99.9%
[3]
  growth: 112%
[4]
  growth: 105%
[5]
  growth: 92.4%
[6]
  growth: 96.5%
[7]
  growth: 101%
[8]
  growth: 101%
[9]
  growth: 114%
[10]
  growth: 111%
[11]
  growth: 101%
[12]
  growth: 120%
[13]
  growth: 90.8%
[14]
  growth: 109%
[15]
  growth: 98.6%
[16]
  growth: 92.9%
[17]
  growth: 104%
[18]
  growth: 103%
[19]
  growth: 112%

## CCn1cc(C(=O)O)c(=O)c2cc(F)c(N3CCN(CC(=O)Nc4ccc(S(=O)(=O)Nc5nccc(C)n5)cc4)C(C)C3)c(F)c21 (stereo not drawn)
[1]
  growth: 97.1%
[2]
  growth: 104%
[3]
  growth: 103%
[4]
  growth: 104%
[5]
  growth: 119%
[6]
  growth: 105%
[7]
  growth: 111%
[8]
  growth: 112%
[9]
  growth: 118%
[10]
  growth: 105%
[11]
  growth: 105%
[12]
  growth: 111%
[13]
  growth: 100%
[14]
  growth: 99%
[15]
  growth: 98.3%
[16]
  growth: 104%
[17]
  growth: 99.2%
[18]
  growth: 114%
[19]
  growth: 103%

## COc1ccc(/C=N/NC(=O)c2ccc(-n3cc(-c4ccccc4)nn3)cc2)cc1OC
[1]
  growth: 92.7%
[2]
  growth: 105%
[3]
  growth: 101%
[4]
  growth: 111%
[5]
  growth: 94.9%
[6]
  growth: 99.6%
[7]
  growth: 104%
[8]
  growth: 98.1%
[9]
  growth: 91.7%
[10]
  growth: 103%
[11]
  growth: 93.2%
[12]
  growth: 77.8%
[13]
  growth: 103%
[14]
  growth: 110%
[15]
  growth: 93.8%
[16]
  growth: 97.7%
[17]
  growth: 102%
[18]
  growth: 103%
[19]
  growth: 82.5%

## COc1cccc(/C=C2\COc3ccc(O)c(O)c3C2=O)c1
[1]
  growth: 79.1%
[2]
  growth: 36.4%
[3]
  growth: 4.02% (active)
[4]
  growth: 28.7%
[5]
  growth: -12% (active)
[6]
  growth: -67% (active)
[7]
  growth: 47.6%
[8]
  growth: -38.1% (active)
[9]
  growth: 43.3%
[10]
  growth: 4.84% (active)
[11]
  growth: 11.7%
[12]
  growth: -26.3% (active)
[13]
  growth: 0.944% (active)
[14]
  growth: -18.7% (active)
[15]
  growth: 5.27% (active)
[16]
  growth: 79.1%
[17]
  growth: -54.7% (active)
[18]
  growth: 28.1%
[19]
  growth: 26%

## O=C(CN1C(=O)NC2NC(=O)NC21)N/N=C/c1ccccc1[N+](=O)[O-] (stereo not drawn)
[1]
  growth: 87.6%
[2]
  growth: 106%
[3]
  growth: 103%
[4]
  growth: 108%
[5]
  growth: 115%
[6]
  growth: 96.5%
[7]
  growth: 110%
[8]
  growth: 101%
[9]
  growth: 120%
[10]
  growth: 113%
[11]
  growth: 104%
[12]
  growth: 107%
[13]
  growth: 114%
[14]
  growth: 118%
[15]
  growth: 107%
[16]
  growth: 105%
[17]
  growth: 95.2%
[18]
  growth: 116%
[19]
  growth: 102%

## COc1ccc(Cc2cnc(NC(=O)c3cc(C)oc3C)s2)cc1
[1]
  growth: 70.7%
[2]
  growth: 51.9%
[3]
  growth: 53%
[4]
  growth: 16.6%
[5]
  growth: 49.9%
[6]
  growth: 14.4%
[7]
  growth: 38.1%
[8]
  growth: 43.4%
[9]
  growth: 42.9%
[10]
  growth: 40.7%
[11]
  growth: 11.4%
[12]
  growth: 52.5%
[13]
  growth: 63.6%
[14]
  growth: 16.4%
[15]
  growth: 53.3%
[16]
  growth: 39.4%
[17]
  growth: 32.5%
[18]
  growth: 57.3%
[19]
  growth: 18.9%

## CN(c1cc2ncc(=O)[nH]c2cc1NC(N)=NCc1ccc(Cl)cc1)C1CCCCC1
[1]
  growth: 72.8%
[2]
  growth: 84.5%
[3]
  growth: 80.8%
[4]
  growth: 40.3%
[5]
  growth: 28%
[6]
  growth: 30.5%
[7]
  growth: 89.3%
[8]
  growth: 68.5%
[9]
  growth: -63.6% (active)
[10]
  growth: 71.7%
[11]
  growth: 2.83% (active)
[12]
  growth: 29.9%
[13]
  growth: 19.9%
[14]
  growth: 37.1%
[15]
  growth: 67.9%
[16]
  growth: 95.8%
[17]
  growth: 66.4%
[18]
  growth: 106%
[19]
  growth: 40.1%

## OCCn1cc(-c2nc(-c3c[nH]c4ncccc34)cs2)c2cc(F)ccc21
[1]
  growth: 48.4%
[2]
  growth: 66.3%
[3]
  growth: 71.9%
[4]
  growth: 65.7%
[5]
  growth: 52.3%
[6]
  growth: 45.5%
[7]
  growth: 63%
[8]
  growth: 81.9%
[9]
  growth: 66.4%
[10]
  growth: 83.7%
[11]
  growth: 21.5%
[12]
  growth: 84.9%
[13]
  growth: 64.5%
[14]
  growth: 51.1%
[15]
  growth: 77%
[16]
  growth: 72.1%
[17]
  growth: 81.5%
[18]
  growth: 87.8%
[19]
  growth: 63.8%

## C[C@@H](CO)[C@@H]1CCC=C2CC[C@]3(C)[C@H](CC[C@@H]4[C@@]5(C)CCCNC(C)(C)[C@@H]5CC[C@]43C)[C@H]21
[1]
  growth: 94.6%
[2]
  growth: 78.3%
[3]
  growth: 91.1%
[4]
  growth: -67.1% (active)
[5]
  growth: 75.7%
[6]
  growth: 82.1%
[7]
  growth: 47%
[8]
  growth: 70%
[9]
  growth: -56.8% (active)
[10]
  growth: 62.4%
[11]
  growth: -19.9% (active)
[12]
  growth: 46.6%
[13]
  growth: 59.9%
[14]
  growth: 68%
[15]
  growth: 82.2%
[16]
  growth: 93.7%
[17]
  growth: 57.8%
[18]
  growth: 30.4%
[19]
  growth: 30.9%

## COc1ccc2c(c1)CC[C@H](O)/C2=C/c1cc(OC)c(OC)c(OC)c1
[1]
  growth: 40.8%
[2]
  growth: 60.5%
[3]
  growth: 34.9%
[4]
  growth: 4.68% (active)
[5]
  growth: 5.25% (active)
[6]
  growth: -19.2% (active)
[7]
  growth: 13.7%
[8]
  growth: 16.1%
[9]
  growth: -48.8% (active)
[10]
  growth: 0.0757% (active)
[11]
  growth: 8.97% (active)
[12]
  growth: 64%
[13]
  growth: 14.5%
[14]
  growth: 15.5%
[15]
  growth: 27.1%
[16]
  growth: 8.44% (active)
[17]
  growth: -5.68% (active)
[18]
  growth: 47.3%
[19]
  growth: 6.27% (active)

## CCCCCCCCCCCCCCCCOCCCOP(=O)(O)C1CCCN(O)C1=O (stereo not drawn)
[1]
  growth: -21.9% (active)
[2]
  growth: 28.6%
[3]
  growth: 11.9%
[4]
  growth: -9.19% (active)
[5]
  growth: 39.3%
[6]
  growth: 26.2%
[7]
  growth: 17.8%
[8]
  growth: -10.4% (active)
[9]
  growth: 4.27% (active)
[10]
  growth: 24.6%
[11]
  growth: 19.4%
[12]
  growth: 20.4%
[13]
  growth: 42.7%
[14]
  growth: 7.41% (active)
[15]
  growth: 5.39% (active)
[16]
  growth: 3.46% (active)
[17]
  growth: -4.5% (active)
[18]
  growth: 18.2%
[19]
  growth: -3.96% (active)

## N#Cc1c(-c2ccccc2)[nH]c2ncc(-c3ccccc3)n2c1=O
[1]
  growth: 86.3%
[3]
  growth: 75.6%
[4]
  growth: 91.1%
[5]
  growth: 80.7%
[6]
  growth: 76.9%
[7]
  growth: 90.6%
[8]
  growth: 92.3%
[9]
  growth: 94.7%
[10]
  growth: 99.7%
[11]
  growth: 98.7%
[12]
  growth: 91.5%
[13]
  growth: 76.3%
[14]
  growth: 102%
[15]
  growth: 91.7%
[16]
  growth: 78.2%
[17]
  growth: 89.9%
[18]
  growth: 94%
[19]
  growth: 91.3%
